# T1: GIGYF2 507-602 GYF (domain begin residue: 507, domain end residue: 602), Q6Y7W6
# T1 chain: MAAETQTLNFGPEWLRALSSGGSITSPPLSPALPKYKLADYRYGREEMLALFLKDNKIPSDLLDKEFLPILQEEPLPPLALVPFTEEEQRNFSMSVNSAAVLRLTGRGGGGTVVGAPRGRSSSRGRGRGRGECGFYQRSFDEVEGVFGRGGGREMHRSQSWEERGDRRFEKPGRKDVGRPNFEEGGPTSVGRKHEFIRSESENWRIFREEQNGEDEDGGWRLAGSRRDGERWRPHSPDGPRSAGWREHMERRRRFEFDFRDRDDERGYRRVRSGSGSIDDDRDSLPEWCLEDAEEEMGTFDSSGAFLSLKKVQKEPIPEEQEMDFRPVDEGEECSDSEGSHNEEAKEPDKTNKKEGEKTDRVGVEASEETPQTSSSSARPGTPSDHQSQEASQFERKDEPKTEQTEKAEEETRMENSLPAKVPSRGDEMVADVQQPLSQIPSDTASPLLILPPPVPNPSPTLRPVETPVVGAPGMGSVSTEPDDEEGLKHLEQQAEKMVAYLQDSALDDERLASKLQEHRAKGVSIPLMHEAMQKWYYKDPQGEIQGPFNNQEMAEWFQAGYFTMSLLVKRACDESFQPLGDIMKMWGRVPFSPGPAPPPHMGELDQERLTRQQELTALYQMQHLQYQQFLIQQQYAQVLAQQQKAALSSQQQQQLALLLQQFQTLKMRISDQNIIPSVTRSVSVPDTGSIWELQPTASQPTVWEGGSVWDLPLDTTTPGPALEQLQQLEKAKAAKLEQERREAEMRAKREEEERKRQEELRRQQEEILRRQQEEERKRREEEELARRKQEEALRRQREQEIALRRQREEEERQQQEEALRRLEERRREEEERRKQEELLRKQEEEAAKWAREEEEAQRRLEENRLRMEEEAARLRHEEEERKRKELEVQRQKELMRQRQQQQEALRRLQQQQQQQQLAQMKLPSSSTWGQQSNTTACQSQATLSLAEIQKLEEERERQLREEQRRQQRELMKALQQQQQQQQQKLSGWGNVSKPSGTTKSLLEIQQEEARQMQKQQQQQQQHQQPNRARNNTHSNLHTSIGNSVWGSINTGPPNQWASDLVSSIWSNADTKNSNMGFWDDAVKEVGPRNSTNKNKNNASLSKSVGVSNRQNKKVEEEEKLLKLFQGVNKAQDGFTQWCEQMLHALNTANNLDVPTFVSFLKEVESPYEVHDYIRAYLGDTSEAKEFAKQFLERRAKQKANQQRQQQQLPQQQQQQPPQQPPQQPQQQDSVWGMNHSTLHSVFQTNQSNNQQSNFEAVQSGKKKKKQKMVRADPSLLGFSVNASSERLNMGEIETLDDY
# T2: GIGYF1 448-540 GYF (domain begin residue: 448, domain end residue: 540), O75420
# T2 chain: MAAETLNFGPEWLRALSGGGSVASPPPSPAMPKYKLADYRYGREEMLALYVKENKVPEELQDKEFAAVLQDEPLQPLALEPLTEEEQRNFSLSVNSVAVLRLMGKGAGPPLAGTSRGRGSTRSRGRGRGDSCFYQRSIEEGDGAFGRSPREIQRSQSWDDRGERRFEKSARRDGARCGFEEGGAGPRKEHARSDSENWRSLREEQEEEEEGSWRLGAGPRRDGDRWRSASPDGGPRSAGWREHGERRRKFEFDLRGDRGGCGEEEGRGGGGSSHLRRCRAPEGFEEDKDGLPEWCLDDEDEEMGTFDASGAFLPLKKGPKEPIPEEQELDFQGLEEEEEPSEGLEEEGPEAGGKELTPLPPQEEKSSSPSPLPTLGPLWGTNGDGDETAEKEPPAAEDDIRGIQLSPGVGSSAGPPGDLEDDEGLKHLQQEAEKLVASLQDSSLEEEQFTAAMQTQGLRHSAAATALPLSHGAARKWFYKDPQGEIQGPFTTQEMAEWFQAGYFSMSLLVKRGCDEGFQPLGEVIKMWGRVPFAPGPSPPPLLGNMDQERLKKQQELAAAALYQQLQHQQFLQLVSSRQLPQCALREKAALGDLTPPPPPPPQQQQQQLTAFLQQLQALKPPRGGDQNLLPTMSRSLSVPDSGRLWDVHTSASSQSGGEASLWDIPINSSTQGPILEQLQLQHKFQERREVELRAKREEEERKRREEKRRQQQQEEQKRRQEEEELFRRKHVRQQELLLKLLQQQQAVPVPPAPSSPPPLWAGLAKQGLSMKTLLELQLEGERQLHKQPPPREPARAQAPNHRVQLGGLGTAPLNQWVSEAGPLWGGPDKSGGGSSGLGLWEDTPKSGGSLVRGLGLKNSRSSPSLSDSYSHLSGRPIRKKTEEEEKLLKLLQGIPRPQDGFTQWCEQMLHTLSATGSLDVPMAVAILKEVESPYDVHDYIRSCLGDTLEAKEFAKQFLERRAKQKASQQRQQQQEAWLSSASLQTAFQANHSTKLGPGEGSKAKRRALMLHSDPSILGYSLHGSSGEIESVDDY
# T3: SPRED2 1-124 WH1 (domain begin residue: 1, domain end residue: 124), Q7Z698
# T3 chain: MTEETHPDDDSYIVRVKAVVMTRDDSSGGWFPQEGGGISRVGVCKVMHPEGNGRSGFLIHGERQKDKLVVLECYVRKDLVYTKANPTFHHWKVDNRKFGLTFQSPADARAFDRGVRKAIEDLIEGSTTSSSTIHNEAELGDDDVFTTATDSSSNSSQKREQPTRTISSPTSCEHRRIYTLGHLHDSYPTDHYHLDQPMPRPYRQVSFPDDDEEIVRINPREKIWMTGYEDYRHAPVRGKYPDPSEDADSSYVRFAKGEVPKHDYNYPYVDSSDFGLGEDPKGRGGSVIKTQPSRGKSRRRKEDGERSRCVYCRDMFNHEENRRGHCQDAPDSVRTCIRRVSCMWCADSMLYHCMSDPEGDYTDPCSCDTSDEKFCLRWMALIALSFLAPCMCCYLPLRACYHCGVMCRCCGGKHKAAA
# T4: GNA14 2-355 G-alpha (domain begin residue: 2, domain end residue: 355), O95837
# T4 chain: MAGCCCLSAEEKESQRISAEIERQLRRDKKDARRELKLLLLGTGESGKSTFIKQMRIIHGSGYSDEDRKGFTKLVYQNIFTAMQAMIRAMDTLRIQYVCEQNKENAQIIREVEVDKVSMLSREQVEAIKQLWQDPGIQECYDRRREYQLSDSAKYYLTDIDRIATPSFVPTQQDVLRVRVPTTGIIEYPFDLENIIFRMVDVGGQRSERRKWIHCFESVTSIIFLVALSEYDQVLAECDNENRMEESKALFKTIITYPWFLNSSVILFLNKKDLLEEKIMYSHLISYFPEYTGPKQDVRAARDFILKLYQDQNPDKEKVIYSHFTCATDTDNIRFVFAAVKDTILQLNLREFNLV
# Target: GGA3 579-723 Alpha_adaptinC2 (domain begin residue: 579, domain end residue: 723)
# Test: phage ELISA signal ratio (GST-PRM binding over GST background); higher = stronger binding of peptide-phage to the PRM
# Outline: (§1)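 An M13 phage library with randomized hexadecapeptides on the gene-8 major coat protein, each peptide lacking cysteine and flanked by glycine, was selected for five rounds against human peptide recognition domains fused to the C-terminus of glutathione S-transferase (GST) and expressed in 96-well plates. Approximately 48 clones from rounds 4 and 5 went to phage ELISA. The reported value is the ELISA signal on the GST-domain fusion over the signal on GST alone, and positive clones were sequenced.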
row,Binder,phage ELISA signal ratio
1,DEWGQWQLHESVFLME,27.9
2,DTWMWGGYVSHTVQPY,23.1
3,GEQMMWVDWGQWHWYE,26
4,SFTWDSFESYVEPWKY,9.04
5,DWSQWQTAAMEEMITW,18.5
6,ASQWEWDDWLYIHSQT,7.22
7,WEDWMEDWRQWEEPRK,31.4
8,IQWNDMDFENLSGWWG,4.03
9,IENSQPWITEYGAWEV,6.07
10,AWGKYQSWEPQEWPAT,13.4

# Target: T1, GIGYF2 507-602 GYF (domain begin …
# Test: as above
# Outline: as §1
row,Binder,phage ELISA signal ratio
1,NMFMPPGFAPQQVQMH,13.9
2,RFPPGMMQQLPQYADS,29.9
3,EGMGPPGFWVGSDLRG,14.7
4,AMTPPGFPHNTQMIRA,16.9
5,QPPPGWVPSTELLEFL,23.1
6,QRPPGNWGEVTQVPIL,9.77
7,NYPNHPPGYEKWFQTM,26.6
8,SEVHPPGFAQEHHIMQ,23.9
9,ARDLPPGFVMSPENAM,11.7
10,TPPGYTMLMKEHSARH,20.5

# Target: T2, GIGYF1 448-540 GYF (domain begin …
# Test: as above
# Outline: as §1
row,Binder,phage ELISA signal ratio
1,TIDTPPGFPTSQHEGM,16.8
2,SAPPGYQTGLLMAEYR,7.85
3,GPPGFHQHADVMRYEM,20.9
4,DHWGPPGLTWHVMERA,10.1

# Target: T3, SPRED2 1-124 WH1 (domain begin residue: …
# Test: as above
# Outline: as §1
row,Binder,phage ELISA signal ratio
1,SAPPGYQTGLLMAEYR,3.46

# Target: GGA3 1-153 VHS (domain begin residue: 1, domain end residue: 153)
# Test: as above
# Outline: as §1
row,Binder,phage ELISA signal ratio
1,PDTELIDVHQWRTSQW,22.1
2,QTDDPMWIPHQWFQAG,23.1
3,EMDVEMWFPHFMNHSF,34.5

# Target: T4, GNA14 2-355 G-alpha (domain begin …
# Test: as above
# Outline: as §1
row,Binder,phage ELISA signal ratio
1,QPDQIRFGPYISFSAI,24.3
2,DGDVQKWGPYYSFTQQ,28.9

# — the supplement of paper PMC7724964
